# Assay results published in the supplement of paper PMC6555819.
# What was measured:
# Test in all cases: PBM binding z-score (relative to random genomic background probes); higher = stronger binding; sequences stand for … in GC…GCGATTGACAGCGTAGAATGAAGG
# [1] = test system: FXR:RXRa (NR concentration 270 nM, RXRa partner concentration 90 nM)
# Summary of the method: (§1)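 Binding buffer was PBS pH 7.4 with 2% milk, 0.02% Triton X-100, 1 mM DTT, 0.2 mg/mL BSA and 0.4 mg/ml salmon testes DNA. In it, ligand-free nuclear receptor dimers were incubated 1 h on custom Agilent 4×180K protein-binding microarrays carrying double-stranded probes. Antibodies against each partner (one per run) detected binding, and z-scores were calculated against random background probes after regression normalization of scanned fluorescence.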
# [2] = test system: LXRa:RXRa (NR concentration 270 nM, RXRa partner concentration 90 nM)
# Summary of the method: as §1
# [3] = test system: LXRa homodimer (NR concentration 270 nM)
# Summary of the method: as §1
# [4] = test system: LXRb:RXRa (NR concentration 270 nM, RXRa partner concentration 90 nM)
# Summary of the method: as §1
# [5] = test system: LXRb homodimer (NR concentration 270 nM)
# Summary of the method: as §1
# [6] = test system: PPARa:RXRa (NR concentration 270 nM, RXRa partner concentration 90 nM)
# Summary of the method: as §1
# [7] = test system: PPARg:RXRa (NR concentration 180 nM, RXRa partner concentration 90 nM)
# Summary of the method: as §1
# [8] = test system: PPARg:RXRa 270nM:90nM, anti-RXR (NR concentration 270 nM, RXRa partner concentration 90 nM)
# Summary of the method: as §1
# [9] = test system: PPARg:RXRa 30nM:10nM, anti-RXR (NR concentration 30 nM, RXRa partner concentration 10 nM)
# Summary of the method: as §1
# [10] = test system: PPARg:RXRa 90nM:30nM, anti-RXR (NR concentration 90 nM, RXRa partner concentration 30 nM)
# Summary of the method: as §1
# [11] = test system: PPARg:RXRa DBDmut IVT, anti-RXR (DBD mutation: RXRa K156A/R161A, NR concentration 270 nM, RXRa partner concentration 90 nM)
# Summary of the method: as §1
# [12] = test system: PPARg:RXRa IVT, anti-PPARg (NR concentration 270 nM, RXRa partner concentration 90 nM)
# Summary of the method: as §1
# [13] = test system: PPARg DBDmut:RXRa IVT, anti-PPARg (DBD mutation: PPARg1 K132A/R137A, NR concentration 270 nM, RXRa partner concentration 90 nM)
# Summary of the method: as §1
# [14] = test system: PPARg DBDmut IVT, anti-PPARg (DBD mutation: PPARg1 K132A/R137A, NR concentration 270 nM)
# Summary of the method: as §1
# [15] = test system: PPARg homodimer (NR concentration 180 nM)
# Summary of the method: as §1
# [16] = test system: PXR:RXRa (NR concentration 270 nM, RXRa partner concentration 90 nM)
# Summary of the method: as §1
# [17] = test system: PXR homodimer (NR concentration 270 nM)
# Summary of the method: as §1
# [18] = test system: RARa:RXR (NR concentration 270 nM, RXRa partner concentration 90 nM)
# Summary of the method: as §1
# [19] = test system: RARa homodimer (NR concentration 270 nM)
# Summary of the method: as §1
# [20] = test system: RARb:RXRa (NR concentration 270 nM, RXRa partner concentration 90 nM)
# Summary of the method: as §1
Sequence,PBM binding z-score [1],PBM binding z-score [2],PBM binding z-score [3],PBM binding z-score [4],PBM binding z-score [5],PBM binding z-score [6],PBM binding z-score [7],PBM binding z-score [8],PBM binding z-score [9],PBM binding z-score [10],PBM binding z-score [11],PBM binding z-score [12],PBM binding z-score [13],PBM binding z-score [14],PBM binding z-score [15],PBM binding z-score [16],PBM binding z-score [17],PBM binding z-score [18],PBM binding z-score [19],PBM binding z-score [20]
ACCTCTAGGTAACAAGTTCAGTGAAAGAGAGGAC,0.245,0.295,0.188,0.426,-0.0173,1.02,1.18,1.5,0.452,1.29,3.28,2.07,0.823,0.266,0.609,1.57,1.32,0.59,-0.291,1.51
CCTTACGGGTCACTCCAGGTTATTGCATCGGAGT,5,7.62,2.75,5.48,0.61,4.32,3.25,3.54,1.08,2.44,2.64,3.54,0.677,1.01,2.9,5.46,0.3,4.02,1.23,3.56
ATCTCTAGGAAAAGTTCAGTGAAAGATCGATAGA,0.71,1.22,0.761,0.737,0.622,0.611,0.521,1.56,0.619,1.36,-0.273,0.00412,1.12,0.44,0.701,1.43,1.46,0.476,1.52,2.17
CCAGGCAGGTGAGAAGGTAACTCAGCCTCGATTA,-0.311,-0.32,-0.49,-0.277,-0.875,0.473,0.238,0.813,-0.448,0.0901,0.637,0.291,-1.38,-1.33,-0.318,-0.256,-0.513,-0.0086,-0.442,0.36
TTAATGAGGTTAAAGATCAGGGAACGTGGCGTCG,3.44,3.14,0.612,2.28,0.716,5.01,6.53,7.02,6.34,7.88,4.2,4.61,2.12,1.16,1.89,2.4,0.342,3.61,1.1,2.33
CTTGAAAGGTCGGTTGAGGTGAGTATACGGATAA,3.64,2.28,-0.0492,2.52,-0.354,3.43,0.512,1.27,0.216,0.942,0.154,0.996,-0.0609,0.067,0.811,3.33,0.421,2.5,-0.0411,2.97
CGTCCAAGGTCAAAGGTCAGTGAAGAGATGACGG,8.56,7.07,3.31,6.61,1.67,7.33,10.8,8.93,8.26,9.54,4.23,5.97,1.75,2.79,4.7,7.11,1.9,8.77,2.78,6.02
ATCGAAAGGTCGTGAGGTGAGAATACAGAAAGGC,5.69,4.09,0.3,3.37,0.293,5.61,4.61,4.58,1.99,3.09,0.36,2.7,1.67,0.86,1.7,3.16,0.322,4.19,0.587,4.13
AGAACGAGGGCAATGAGTTGCTAGCACGGGTGGC,0.0307,-0.027,-0.614,-0.476,-0.767,1.23,1.05,0.875,-0.288,0.214,3.04,2.38,0.736,-0.0393,-0.0603,0.451,0.523,0.256,-0.567,1.98
TAGCCTAGGTCATTCAGCGGCCAGTATAGAAAGC,5.03,3.68,1.04,2.68,0.455,3.72,2.09,2.21,0.564,1.12,1.69,2.65,0.127,-0.00854,2.11,1.94,-0.494,3.02,-0.474,3.92
GCATATAGGTAATACAAGGTTAAAGTCCGATTGT,0.589,5.43,4.13,2.63,-0.0858,2.39,1.69,1.5,0.655,0.992,4.38,3.23,0.799,0.913,1.39,2.6,0.613,2.53,0.428,0.87
ATCTCTAGGTAAAAGTTAAGTGAATCCCGAGGAT,0.172,0.0131,-0.136,-0.0735,0.69,1.58,3.42,4.91,2.79,4.71,2.03,2.31,1.28,1.28,0.613,-0.127,-0.352,-0.144,0.373,0.28
CGTCCAAGGTCAAGGTCAGTAAAAGAGACTCGAA,7.33,5.66,1.22,4.68,0.908,5.72,6.21,5.92,2.62,4.87,3.53,4.49,0.553,0.71,4.59,4.72,1.84,5,3.01,5.53
TCTCGGAGAACACGAAGGTCAGAGCTTTCCAGAG,-0.456,0.775,-0.321,0.915,-0.994,1.59,0.33,1.41,2.09,1.74,1.08,0.106,-2.09,-1.27,0.419,1.29,-0.535,1.67,-0.665,2.49
CAAACTAGATCAAAGGTCAAAGTCGAGCCAACCA,5.73,5.82,5.07,5.77,3.09,6.79,11.4,10.2,11.1,11.9,4.3,6.8,1.17,1.55,4.96,5.7,1.84,6.94,2.11,4.83
TCGAGTAGGTTACCAATGGGGCATACAGCTTTCT,0.164,1.55,-0.441,1.04,-0.663,1.18,0.984,1.68,1.27,1.28,3.13,3.01,-0.185,-0.3,-0.0294,0.327,-0.38,0.453,-0.62,0.89
ATATGTAGGTTAGCTGGGGTCAGTCAGACTAGGC,2.47,4.36,0.893,3.37,0.881,4.38,5.08,4.38,1.86,3.72,6.39,6.31,2.61,1.83,1.96,5.06,1.14,3.81,0.813,2.88
TCTGCTAGGTCAGTTGGTTAGCTAACGAGCTGCC,0.851,0.567,-0.601,0.643,0.257,1.05,0.0463,1.19,1.17,1.34,2.45,2.82,-0.493,-0.0218,-0.654,0.251,-0.819,0.432,-1.34,3.29
AGAACGAGGGCACGCTGAGTTGATAGCGGAGTAG,1.07,0.591,-0.337,0.0446,-0.975,1.83,1.78,1.71,-0.0619,0.703,4.05,3.75,0.375,0.0426,0.25,1.35,0.0475,0.611,0.00108,2.42
CCTTACGGGTCAAGGTTAGAGCACGGGTGGTACG,5.52,3.41,-0.175,2.64,-0.214,4.92,4.33,4.83,1.86,3.37,1.69,3.34,0.826,0.266,2.42,3.08,-0.133,3.92,0.744,4.13
GCATATAGGTAATACAAGGTGGAAGTCCGATTGT,0.184,0.265,-0.224,-0.272,-0.619,0.775,0.978,0.953,0.435,0.586,4.14,2.47,1.2,0.302,-0.138,0.192,0.041,0.731,0.593,0.0105
ATCTCTGGGTAACCAAGTTCAGTGAATGCCGAAC,0.227,0.778,0.498,0.621,0.534,1.09,0.329,0.858,-0.0191,0.333,3.23,2.59,0.324,1.24,0.00227,2.4,1.35,0.719,-0.0126,1.24
TCATATAGGTAAAGGAGAAAGTCGAACGATATGA,0.86,0.393,-0.261,0.259,-0.317,1.11,1.53,2.56,3.86,3.22,3.55,2.2,1.76,0.854,0.0719,0.215,-0.235,0.407,0.331,0.251
TCTCGGAGGACACGCAGGTCAGAGCTTTCCAGAG,0.587,0.453,-0.198,0.321,-1.1,1.22,-0.00527,0.98,1.99,1.12,1,0.776,-0.915,-1.54,0.365,1.1,0.213,1.15,-0.493,2.67
AGAATGAGGTTACCAAAGATAAGGGAAACGCTTG,1.56,1.65,-0.398,1.2,-0.13,3.46,2.87,2.43,0.9,1.9,3.63,3.34,0.848,0.91,1.01,0.851,0.109,1.68,0.445,1.73
GATGCAGGGTCAGCTAGAGGCCAGAGTATGGAAA,4.25,2.59,-0.565,2.29,-0.68,4.37,2.67,2.66,0.448,1.74,0.505,1.63,-0.437,-1.46,2.73,3.3,-0.237,4.56,0.285,4.1
CCTAATTGGTCAAGGTCACACACGCTATAGGTAC,4.21,4.15,2.33,4.22,1.18,4.36,3.13,3.45,1.13,2.69,2.69,3.49,1.13,1.42,3.47,4.32,1.9,4.28,2.79,4.22
CCTAACGGGTCACTGACAGGTTATAGCATTTGGA,4.16,3.46,0.268,2.65,-0.0444,4.42,3.07,3.01,0.84,1.88,2.22,2.71,-0.265,-0.262,2.61,3.02,0.336,4.05,1.31,3.48
